Here are results for four sequences from paper PMC8384837, “Expanding the binding specificity for RNA recognition by a PUF domain”.

Experiment in all cases: yeast three-hybrid, YBZ-1, SC-Leu-His + 0.5 mM 3-AT, 4 days
Common to all, as to conditions: tags: N-Gal4 AD-HA kept; label: inside an RPR1-promoter hybrid RNA with tandem MS2 sites; ssRNA

For one assay, the target named is PUM1 PUF domain R3-RTA (Homo sapiens, UniProt Q14671 828-1176, C935R;R936T;Q939A). In short, it runs like this:
(§1)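 Sequencing with Illumina followed PCR amplification of the repeat regions from transformants grown four days on SC-Leu (input) or SC-Leu-His + 0.5 mM 3-AT (selection). The transformants were strain YBZ-1 with a LexA–MS2 coat fusion and a HIS3 reporter, carrying Pumilio-1 PUF domain libraries and matching RNA elements. The interaction score is the log change in variant frequency from input to selection, computed in log2 with a pseudocount of 1 for absent variants.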

A further assay concerns the target PUM1 PUF domain R8-LFN (Homo sapiens, UniProt Q14671 828-1176, N1122L;Y1123F;Q1126N). In short, it runs like this: as §1
Another assay concerns the target PUM1 PUF domain R4-RVF (Homo sapiens, UniProt Q14671 828-1176, N971R;H972V;Q975F). In outline: as §1
The next assay deals with PUM1 PUF domain R5-PRV (Homo sapiens, UniProt Q14671 828-1176, C1007P;Q1011V). In short, it runs like this:
as §1

Another assay has as its target PUM1 PUF domain R3-LFN (Homo sapiens, UniProt Q14671 828-1176, C935L;R936F;Q939N). In short, it runs like this:
as §1

Chain of PUM1 PUF domain R8-LFN (Q14671 828-1176 N1122L/Y1123F/Q1126N): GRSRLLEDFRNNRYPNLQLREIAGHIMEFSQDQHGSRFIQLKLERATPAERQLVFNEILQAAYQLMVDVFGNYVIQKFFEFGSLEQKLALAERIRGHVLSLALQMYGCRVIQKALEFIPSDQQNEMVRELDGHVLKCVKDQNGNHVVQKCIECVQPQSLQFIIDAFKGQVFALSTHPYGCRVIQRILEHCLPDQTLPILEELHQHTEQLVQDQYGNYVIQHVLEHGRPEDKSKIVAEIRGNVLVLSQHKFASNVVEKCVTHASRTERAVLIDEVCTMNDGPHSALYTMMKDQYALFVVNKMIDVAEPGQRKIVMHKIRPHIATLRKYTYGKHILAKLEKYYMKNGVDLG
Chain of PUM1 PUF domain R3-RTA (Q14671 828-1176 C935R/R936T/Q939A): as the sequence (Q14671 828-1176 N1122L/Y1123F/Q1126N) above, with C108R, R109T, Q112A, L295N, F296Y, N299Q counted along it
Chain of PUM1 PUF domain R5-PRV (Q14671 828-1176 C1007P/Q1011V): as the sequence (Q14671 828-1176 N1122L/Y1123F/Q1126N) above, with C180P, Q184V, L295N, F296Y, N299Q counted along it
Chain of PUM1 PUF domain R4-RVF (Q14671 828-1176 N971R/H972V/Q975F): as the sequence (Q14671 828-1176 N1122L/Y1123F/Q1126N) above, with N144R, H145V, Q148F, L295N, F296Y, N299Q counted along it
Chain of PUM1 PUF domain R3-LFN (Q14671 828-1176 C935L/R936F/Q939N): as the sequence (Q14671 828-1176 N1122L/Y1123F/Q1126N) above, with C108L, R109F, Q112N, L295N, F296Y, N299Q counted along it

For “GGCUAGAACUAGUGGAUCCCCCGGCGCCCGGCGGCUCGAGCCCGGGUAAGUGUAAUUAGUCUGCAUGCCGCCGGGCGCCAUGCCUGCAGGUCGACUCUAGAAAACAUG”, the binding signal in the assay with PUM1 PUF domain R3-RTA was 3.27 log2 enrichment (interaction score).
“GGCUAGAACUAGUGGAUCCCCCGGCGCCCGGCGGCUCGAGCCCGGGUAAGCGUAAAUAGUCUGCAUGCCGCCGGGCGCCAUGCCUGCAGGUCGACUCUAGAAAACAUG”: the binding signal with PUM1 PUF domain R8-LFN is 2.16 log2 enrichment (interaction score).
In the case of “GGCUAGAACUAGUGGAUCCCCCGGCGCCCGGCGGCUCGAGCCCGGGUAAGUGUAAAUAGUCUGCAUGCCGCCGGGCGCCAUGCCUGCAGGUCGACUCUAGAAAACAUG”, the binding signal is 0.52 log2 enrichment (interaction score) with PUM1 PUF domain R8-LFN, 2.93 log2 enrichment (interaction score) with PUM1 PUF domain R4-RVF and 3.15 log2 enrichment (interaction score) with PUM1 PUF domain R5-PRV.
Take “GGCUAGAACUAGUGGAUCCCCCGGCGCCCGGCGGCUCGAGCCCGGGUAAGUGUAAGUAGUCUGCAUGCCGCCGGGCGCCAUGCCUGCAGGUCGACUCUAGAAAACAUG”: the binding signal in the assay with PUM1 PUF domain R3-LFN is 5.99 log2 enrichment (interaction score).
